This is a sample that favours compounds with a hit; in the whole collection about 2.2% have one here.
LMP1 NFkB inh: EBV LMP1-driven NF-kappaB luciferase reporter inhibitors, primary screen, cell-based, luminescence, single point; LMP1-induced NF-kappaB luciferase reporter cells; inhibition, % at 12.5 µM; actives 0.69% (n = 350,000); AID 504558, 2011; in the data active = inhibition above about 41%; inconclusive = no clear call, values can overlap the other calls;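 note: 0% = neutral control wells and 100% = reference inhibitor control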
Shn3 inh set2: reduction of Shn3 3'UTR firefly luciferase signal, primary screen, Schnurri-3 inhibitor project, cell-based, Clone20 osteoblasts, set 2; Clone20 osteoblast Shn3 3'UTR firefly luciferase, 24 h; inhibition, % at 12.5 µM; actives 0.52% (n = 360,000); AID 588674, 2011;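 active = mean inhibition of at least 75% with every replicate also reaching 75%; inconclusive = mean inhibition at least 75% but some replicate below; inactive = mean inhibition below 75%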;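 note: 0% = median of neutral control wells and 100% = pilot-screen positive control compound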
EWS-Fli block: EWS/Fli-driven NR0B1 reporter inhibitors, primary screen, A673 cells, NR0B1 luciferase, luminescence, MLPCN library. viability-normalised. inhibition, % at 12.6 µM. actives 0.67% (n = 350,000). AID 651661, 2012;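 active = mean inhibition of at least 50% after viability correction, with every replicate also passing that limit; inconclusive = mean reaches 50% but only one of two replicates passes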;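 note: firefly luciferase signal divided by Alamar Blue viability fluorescence both relative to DMSO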
LGR2 inh: inhibitors of bursicon-induced LGR2 CRE-luciferase signal, primary screen, cell-based, HEK293, CRE-luciferase reporter, bursicon stimulation; bursicon-stimulated, 4 h; actives 0.35% (n = 380,000); Drosophila bursicon receptor LGR2 (rickets); inhibition, % at 9.99 µM;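 active = drop in luminescence signal, shown as inhibition above about 50% in the replicate tests, limit read from the data, passing the limit was not always enough; inconclusive = probably only some replicates passing the limit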;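 note: agonist challenge used bursicon conditioned medium at about half maximal strength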
TRPM1 prom inh: inhibitors of MITF-dependent TRPM1 promoter reporter, primary screen, cell-based, SK-MEL-5, single point, luciferase. SK-MEL-5 TRPM1 promoter luciferase, 24 h. inhibition, % at 12.5 µM. actives 0.83% (n = 330,000). AID 488899, 2010;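 active = mean inhibition across replicates of 60% or more, whatever share of single replicates reaches that level; inconclusive = some that reach 60%, reason not given; inactive = mean inhibition across replicates below 60%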
PAX8 inh HTS: inhibitors of PAX8-driven TPO luciferase reporter, primary screen, RMG-I cells, single concentration; SteadyGlo, 24 h; actives 1.2% (n = 360,000); inhibition, % at 12.6 µM;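 active = mean replicate inhibition at least 60% with every replicate also reaching 60%; inconclusive = only one of the two criteria is met; inactive = mean below 60% and not all replicates reaching 60%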;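 note: luciferase light reporting Pax8 driven TPO promoter activity; plate controls were median of neutral control wells for no effect and mitoxantrone controls for full effect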
* marks the source's active call; other numbers are inactive results.

`Cc1ccc(-c2ccc(C3[C@@H]4CN(Cc5cccc(F)c5)C[C@H]3N4)cc2)cc1` (some centres not stated) gave EWS-Fli block -4.1, LGR2 inh -11.5 and PAX8 inh HTS -5.1.
For COc1ccccc1CNC(=O)C[C@H]1C[C@H]2c3cc(NC(=O)CC4CC4)ccc3O[C@H]2[C@@H](CO)O1 the results were EWS-Fli block -0.3, LGR2 inh -14.0 and PAX8 inh HTS 12.8.
Screening CCCC#Cc1ccc2c(c1)O[C@@H](CN(C)C(=O)c1ccncc1)[C@@H](C)CN([C@@H](C)CO)S2(=O)=O returned EWS-Fli block -21.7 and LGR2 inh -9.8.
CN(Cc1ccco1)c1ncnc2ccc(-c3ccc4c(ccn4C)c3)cc12 was read as LMP1 NFkB inh 19.2, Shn3 inh set2 1.8, EWS-Fli block 67.0*, LGR2 inh -2.3, TRPM1 prom inh 27.8 and PAX8 inh HTS 15.9.
Screening Cc1ccc(S(=O)(=O)N(C)C[C@H]2OCCCC[C@H](C)Oc3ccc(NS(=O)(=O)c4ccc(Cl)cc4)cc3C(=O)N([C@@H](C)CO)C[C@H]2C)cc1 returned EWS-Fli block -5.9, LGR2 inh -1.7 and PAX8 inh HTS 25.1.
Screening C[C@@H]1CCCCO[C@H](CN(C)C(=O)Nc2ccc(C(F)(F)F)cc2)[C@@H](C)CN([C@@H](C)CO)C(=O)c2cc(NC(=O)NC3CCCCC3)ccc2O1 returned EWS-Fli block 5.6, LGR2 inh 11.1 and PAX8 inh HTS 29.3.
Screening C[C@@H]1CCCCO[C@@H](CN(C)Cc2ccc(C(F)(F)F)cc2)[C@H](C)CN([C@@H](C)CO)C(=O)c2cc(NS(=O)(=O)c3cccs3)ccc2O1 returned EWS-Fli block 11.6, LGR2 inh 9.7 and PAX8 inh HTS inconclusive.
`COc1cc(C(=O)NC2CCN(C)CC2)ccc1Nc1ncc2c(n1)N(C1CCCC1)CCC(=O)N2C(C)C` gave LMP1 NFkB inh -21.3, Shn3 inh set2 6.0 and TRPM1 prom inh 74.3*.
Screening CN1CCN(c2ccc(S(=O)(=O)N3CCCCC3)cc2NC(=O)/C=C/c2ccc(Cl)c([N+](=O)[O-])c2)CC1 returned LMP1 NFkB inh -2.8, Shn3 inh set2 3.8, EWS-Fli block 15.2, LGR2 inh -0.1, TRPM1 prom inh 10.1 and PAX8 inh HTS 87.7*.
For CN(C)CC1CCC/C(=C\c2ccc(OC(=O)/C=C/c3ccccc3)cc2)C1=O (configuration not stated) the results were LMP1 NFkB inh -12.5, Shn3 inh set2 13.7, EWS-Fli block -5.4, LGR2 inh 1.9 and TRPM1 prom inh 68.5*.
CC(C)CC#Cc1ccc2c(c1)O[C@H](CN(C)Cc1ccc(C(=O)O)cc1)[C@@H](C)CN([C@H](C)CO)S2(=O)=O was read as EWS-Fli block 2.3 and PAX8 inh HTS 79.7*.
`COC(=O)C[C@@H]1C[C@@H]2c3cc(NC(=O)Nc4ccc(OC)cc4)ccc3O[C@@H]2[C@H](CO)O1` gave EWS-Fli block 2.7, LGR2 inh -6.0 and PAX8 inh HTS 2.8.
COCC(=O)Nc1ccc2c(c1)OC[C@H](C)N(C(=O)Cc1ccccn1)C[C@H](C)[C@H](OC)CN(C)C2=O was read as EWS-Fli block -0.2 and LGR2 inh -6.4.
Screening C[C@H](O)C#Cc1cnc2c(c1)C(=O)N([C@H](C)CO)C[C@H](C)[C@@H](CN(C)Cc1cccc(C(=O)O)c1)O2 returned EWS-Fli block -21.9 and LGR2 inh 10.8.
CCCCCCC[C@@H](C/C=C/CCC(=O)N(C)C/C(=C/Cl)C/C(=C\C(=O)N1CC(OC)=CC1=O)OC)OC was read as LMP1 NFkB inh -406.4, Shn3 inh set2 81.5, EWS-Fli block -4.4, LGR2 inh -0.6, TRPM1 prom inh 75.0* and PAX8 inh HTS 50.0.
`Cc1ccc(S(=O)(=O)N(C)C[C@@H]2Oc3ccc(NS(=O)(=O)c4ccc(F)cc4)cc3C(=O)N([C@@H](C)CO)C[C@H]2C)cc1` gave EWS-Fli block -3.3, LGR2 inh -10.5 and PAX8 inh HTS 8.2.
`O=C1C=CC(=O)c2c(O)c(N3CCN(CCOCCO)CC3)c(Br)c(O)c21` gave LMP1 NFkB inh 82.0*, Shn3 inh set2 92.9*, EWS-Fli block inconclusive, LGR2 inh 6.4, TRPM1 prom inh 96.6* and PAX8 inh HTS 97.4*.
C[C@@H]1CN([C@H](C)CO)C(=O)c2cc(NS(=O)(=O)c3ccccc3)ccc2O[C@@H](C)CCCCO[C@@H]1CN(C)CC1CCCCC1 was read as EWS-Fli block 9.7, LGR2 inh -10.8 and PAX8 inh HTS 88.5*.
